Experimental data as given in ChEMBL document CHEMBL3988442, “University of Dundee, Small-Polar-MMV Screening Library” (2021).

The compounds below were run against AMP-activated protein kinase, AMPK (Homo sapiens) (UniProt P54646+O43741+P54619+Q9UGJ0+Q9Y478+Q13131+Q9UGI9) (assay: AMP-dependent Kinase enzyme assay. An in vitro enzyme assay that detects ADP turnover that is directly proportional to AMPK activity. This uses naive AMPK that is activated during the assay with MK-8722). Settings: 30 µM.
Assay type: functional
Parameters: scale not given: direction of the effect not stated beside the values

Compound | Percent Effect
C[C@@H]1CN(C(=O)C2(Cn3cccn3)CC2)CC[C@@]1(O)C1CCOCC1 | 6.2%
Cn1cc(S(=O)(=O)NCCc2ccsc2)cn1 | 13.7%
Cc1cccc(NC(=O)N2CCOCC(CN(C)C)C2)c1C (stereo not given) | -2.2%
CCOC(=O)C1(O)CCN(C(=O)Nc2ccc(CC)cc2)CC1 | 0.524%
CCC[C@H]1CN(Cc2cc(C#N)n(C)c2C)C[C@@H]1N(C)C | 2.21%
COc1ccc(C2CCN(CCCC#N)CC2)cc1 | 3.86%
CN(Cc1cc(Br)c2c(c1)OCO2)Cc1cscn1 | -9.1%
O=C(CCOc1ccccc1F)N1CCC(O)CC1 | 3.95%
CC(c1ncc(-c2ccccc2)o1)N1CCN(C(=O)N(C)C)CC1 (stereo not given) | -7.85%
Cc1noc(C)c1-c1n[nH]c2c1CN(S(=O)(=O)c1cccnc1)CC2 | 1.02%
CS(=O)(=O)NC1CCN(Cc2coc(-c3ccc(Cl)cc3)n2)CC1 | 1.23%
Cc1cccc(C)c1Nc1noc2c1CN(C(=O)c1cn(C)cn1)CC2 | 17.2%
Cn1c(CO)nnc1SCc1c(F)cccc1Br | 2.62%
CC(C)c1nnc(CN2CC(n3cccn3)C2)o1 | -4.54%
Cc1nc(CN2CCN(S(=O)(=O)N3CCCCC3)CC2)oc1C | -4.45%
CCN1CC(CN(C)c2cc(C)nc(N)n2)Oc2ccccc21 (stereo not given) | 3.94%
CC(NC(=O)N1CCCN(C)CC1)c1ccc(S(N)(=O)=O)cc1 (stereo not given) | 5.68%
Cc1nccn1CCCN1CCCC(c2ccccc2)C1 (stereo not given) | -4.4%
NC1CCc2nc(-c3ccncc3)nc(Nc3cccc(F)c3)c2C1 (stereo not given) | -70.9%
CCc1ncc2c(n1)CN(Cc1nc(-c3ccco3)oc1C)CC2 | -22.8%

Compound | Percent Effect
OC[C@@H]1CCCN1Cc1cn(C2CCN(C3CCCC3)CC2)nn1 | -1.95%
CCN(C)C(=O)c1cccc(S(=O)(=O)NCCc2nc(C)cc(=O)[nH]2)c1 | -5.87%
Cc1cn2nc(N(C)C3CCCN(c4cccnn4)C3)sc2n1 (stereo not given) | 2.94%
C=C(C)CN(CC)C(=O)CN1CCCC1C(=O)N(C)C (stereo not given) | 3.77%
CN(Cc1nc(N)nc(N(C)C)n1)Cc1cccc2ccccc12 | -3.23%
O=C(COc1cc(Cl)cc(Cl)c1)NCc1nncn1C1CC1 | -6.22%
Cc1noc(CCCNC(=O)C2CSCN2C(=O)C(C)(C)C)n1 (stereo not given) | -6.28%
CCC(C)NC(=O)Nc1cccc(OCC#N)c1 (stereo not given) | -0.326%
CNC(=O)N1CCOCC1c1c(C)nn(C)c1C (stereo not given) | -2.45%
COc1ncc(NCc2ccc(F)cc2)cc1C(N)=O | 5.39%
Cc1nc(O)cc(CN2C[C@H](NS(=O)(=O)N(C)C)[C@@H](C3CC3)C2)n1 | -5.32%
CC(C(=O)NC1(C#N)CCCCC1)N1CCc2c(ncn2C)C1 (stereo not given) | -9.22%
CN(Cc1cn(CC2CCNCC2)nn1)CC1CCCCO1 (stereo not given) | 7.46%
COc1cccc(F)c1C(C)NC(=O)NCc1cnc(C)s1 (stereo not given) | 10.2%
O=C(NCc1ccnc(OCC2CC2)c1)C1COc2ccccc2O1 (stereo not given) | 1.5%
Cc1cc(C)n(C2CN(Cc3nc4cc(Cl)ccc4n3C)C2)n1 | 3.42%
CCc1oc(C(=O)NCCSc2ncn[nH]2)cc1CN1CCCC1 | 1.9%
CCN(C)Cc1cccc(CNC(=O)CSCc2ccccn2)c1 | 4.61%
Cc1occc1C(=O)Nc1cccc(C(=O)OCC2CCCN2)c1 (stereo not given) | -5.07%
O=C1CCC2(CCNCC2)CN1Cc1nncn1CCc1ccccc1 | 14.9%
